Source: PubChem BioAssay
Where “and” joins values, the source holds several entries; their conditions need not be identical. Identical values can stand only once. Calls of active or inactive are those of the source.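 The calls were made as follows, unless noted: active = inhibition at or above 50% relative to wild type and mutant plate controls; inactive = inhibition below 50%.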

Experiments:
[1] = inhibitors of TNFa-induced NFkB p65 translocation, primary screen, imaging, HUVEC, MLSMR starter and 10KST1 sets (AID 438;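 active = inhibition above 20% together with a positive visual image hit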;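 also: compound added about 3h40 before a 20 min TNFalpha stimulation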;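 as to inhibition: signal is the nuclear over cytoplasmic p65 intensity ratio per well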); conditions: HUVEC TNFa-induced p65 nuclear translocation; cell count: measured here: nuclei count (cytotoxicity indicator), at 2.08 µM; inhibition: at 2 µM, stronger effect = higher value, 0% TNFa-plus-vehicle, 100% no-TNFa wells
[2] = inhibitors of mutant huntingtin aggregation, primary screen, imaging, exon1htt(103Q)mCFP cells, high-content imaging (AID 483;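 active = visual image review flags a hit and inhibition of aggregation exceeds 20%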;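 also: compound exposure lasted 3 days before fixation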;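 as to nuclei count: percent of the per-plate median nuclei count of sample wells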); conditions: exon1htt(103Q)mCFP cell line, aggregate imaging, at 2 µM; inhibition of aggregation: stronger effect = higher value; nuclei count: measured here: cell count, toxicity
[3] = inhibitors of E-selectin induction by TNFa, primary screen, imaging, HUVEC, immunofluorescence, MLSMR starter and 10KST1 sets (AID 487;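 active = visually confirmed hit in the image check and inhibition above 20%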;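 as to inhibition: signal is fraction of cell area covered by stained E-selectin grains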;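 as to nuclei count: 100% = median nuclei count of all wells on the same plate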); conditions: HUVEC TNFalpha-induced E-selectin immunofluorescence imaging, at 2 µM; inhibition: stronger effect = higher value; nuclei count: measured here: cell number, toxicity
[4] = DUSP6 inhibitors restoring Erk phosphorylation by chemical complementation, primary imaging in DUSP6-transfected HeLa (AID 609;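 active = compounds giving at least 50% inhibition in the cell-based MKP-3 phosphatase rescue imaging test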;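 as to inhibition: phospho-Erk level distribution per well compared with pooled transfected vehicle control wells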); conditions: HeLa MKP-3 transfected, phospho-Erk imaging KS statistic, at 10 µM, cells stimulated with TPA for 15 min
[5] = target: Dual specificity protein phosphatase 6 (Homo sapiens) (UniProt Q16828); assay: as above; conditions: HeLa MKP-3 transfected, phospho-Erk imaging KS statistic; at 10 µM; stronger effect = higher value; cells stimulated with TPA for 15 min
Sequence of Dual specificity protein phosphatase 6 (Homo sapiens) (Q16828 whole entry, looked up): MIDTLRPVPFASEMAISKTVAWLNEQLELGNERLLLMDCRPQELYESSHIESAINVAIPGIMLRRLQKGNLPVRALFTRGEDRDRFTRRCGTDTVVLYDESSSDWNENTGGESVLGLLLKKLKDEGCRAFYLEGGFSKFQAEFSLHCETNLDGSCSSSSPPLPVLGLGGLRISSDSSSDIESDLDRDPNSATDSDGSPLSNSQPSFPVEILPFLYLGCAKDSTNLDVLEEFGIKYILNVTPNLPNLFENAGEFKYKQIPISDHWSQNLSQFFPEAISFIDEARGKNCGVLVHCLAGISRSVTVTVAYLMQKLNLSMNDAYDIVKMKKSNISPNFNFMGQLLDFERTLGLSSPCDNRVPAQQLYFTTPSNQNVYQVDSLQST

[6] = target: Voltage-gated potassium channel subunit beta-2 (Rattus norvegicus) (UniProt P62483); assay: KvBeta enzyme negative modulators, primary screen, biochemical, NADPH fluorescence (AID 622;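 active = fluorescence slope higher than the sample average by over 3 SD, cut at about -0.22 in these data, passing the limit was not always enough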;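 also: slope of raw intensity against log time taken from 70 to 1610 s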); conditions: recombinant KvBeta, 4-cyanobenzaldehyde reduction, at 10 µM, stronger effect = higher value
Sequence of Voltage-gated potassium channel subunit beta-2 (Rattus norvegicus) (P62483 whole entry, looked up): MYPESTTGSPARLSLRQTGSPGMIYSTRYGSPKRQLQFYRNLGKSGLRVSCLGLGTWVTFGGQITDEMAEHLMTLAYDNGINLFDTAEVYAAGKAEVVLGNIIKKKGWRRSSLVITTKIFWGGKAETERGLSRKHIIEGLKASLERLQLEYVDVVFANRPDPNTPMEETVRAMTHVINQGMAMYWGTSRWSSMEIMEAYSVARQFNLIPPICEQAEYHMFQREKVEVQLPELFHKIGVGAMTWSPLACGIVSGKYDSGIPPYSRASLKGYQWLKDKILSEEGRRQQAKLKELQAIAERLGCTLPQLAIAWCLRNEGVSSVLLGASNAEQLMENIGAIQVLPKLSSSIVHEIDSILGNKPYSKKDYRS

[7] = target: Voltage-gated potassium channel subunit beta-2 (Rattus norvegicus) (UniProt P62483); assay: KvBeta positive modulators, primary screen, biochemical, NADPH fluorescence (AID 623;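 active = NADPH fluorescence slope more negative than the mean of all samples by about 3 SD, 99.7% confidence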;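 also: fluorescence intensity change per second fitted from 20 to 320 s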); conditions: Recombinant KvBeta, NADPH fluorescence decrease slope, 10 min; at 10 µM; stronger effect = lower value
[8] = target: Alpha-2C adrenergic receptor (Homo sapiens) (UniProt P18825); assay: modulators of alpha2C/GIRK thallium flux, primary screen, cell-based, HEK293 alpha2C/GIRK1/2 (AID 624;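 active = fluorescence slope after compound addition differing from the mean of all screened samples at 99.7% confidence, in either direction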;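 also: slope of fluorescence ratio to pre-addition baseline per second over 15 to 24 s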); conditions: thallium flux BTC fluorescence, at 10 µM, actives lie on both sides
Sequence of Alpha-2C adrenergic receptor (Homo sapiens) (P18825 whole entry, looked up): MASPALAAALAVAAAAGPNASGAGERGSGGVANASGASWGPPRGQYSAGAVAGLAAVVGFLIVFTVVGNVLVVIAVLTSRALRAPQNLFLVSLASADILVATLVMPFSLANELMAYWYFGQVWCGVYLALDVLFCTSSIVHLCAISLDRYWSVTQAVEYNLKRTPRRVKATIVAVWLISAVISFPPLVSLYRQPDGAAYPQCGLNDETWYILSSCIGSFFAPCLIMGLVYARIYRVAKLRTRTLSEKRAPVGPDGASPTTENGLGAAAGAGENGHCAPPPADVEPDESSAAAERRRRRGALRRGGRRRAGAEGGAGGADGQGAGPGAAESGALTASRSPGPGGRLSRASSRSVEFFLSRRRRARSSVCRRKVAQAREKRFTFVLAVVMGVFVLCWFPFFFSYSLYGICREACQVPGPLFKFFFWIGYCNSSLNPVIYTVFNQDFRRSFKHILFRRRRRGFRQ

[9] = inhibitors of larval lipid processing in zebrafish, primary screen, whole organism, PED6 fluorescence, gall bladder and intestine (AID 686;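 active = a full or partial loss of lipid-probe fluorescence in the fish gall bladder, intestine or both, judged by eye; inactive = no fluorescence loss, or compound toxic to the fish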;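 also: larvae 5 to 7 days old with five fish per well; signal comes from phospholipase A2 cleavage of quenched PED6 carried via bile; overnight exposure to compound and PED6 before scoring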); conditions: Zebrafish larvae PED6 lipid processing, fluorescence scoring; screened at 20 µM (by protocol)
[10] = inhibitors of Chlamydomonas gravitaxis, primary screen, whole organism, Chlamydomonas reinhardtii, WT vs cilia-less mutant, absorbance, 96-well (AID 463189); conditions: OD600 absorbance, 2 days, at 10 µM, stronger effect = higher value;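 also: 0% = wild type cc124 cells in DMSO and 100% = ciliumless bld1 mutant cells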
[11] = inhibitors of Sendai virus-induced IRF3 signaling, primary screen, TLR/RLR signaling modifier project, cell-based, Sendai virus stimulus, luciferase, 10K MLSCN set (AID 602276;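 active = inhibition at or above 50% at 10 µM; inactive = inhibition below 50%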;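 also: firefly luciferase from ISG56 promoter only with Renilla not read in this screen; 0% = Sendai virus plus DMSO and 100% = medium plus DMSO without virus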); conditions: HEK293 RL24 IRF3 luciferase reporter, at 10 µM, stronger effect = higher value
[12] = inhibitors of poly I:C-induced TLR3 signaling, primary screen, cell-based, poly I:C stimulus, luciferase, 10K MLSCN set (AID 602277;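 active = inhibition of the reporter signal at or above 50%; inactive = inhibition below 50%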); conditions: HEK293-TLR3 RL24 IRF3 luciferase reporter, at 10 µM, stronger effect = higher value
[13] = measured here: cell density z-score
[14] = measured here: nuclear c-Myc green intensity z-score
[15] = measured here: nuclear pErk red intensity z-score, stronger effect = higher value

SMILES | cell count [1] | inhibition [1] | inhibition of aggregation [2] | nuclei count [2] | inhibition [3] | nuclei count [3] | z-score [4, 13] | z-score [4, 14] | z-score [4, 15] | inhibition [5] | fluorescence slope [6] | NADPH fluorescence slope [7] | slope [8] | outcome [9] | inhibition [10] | inhibition [11] | inhibition [12]
O=c1oc2cc(O)ccc2c2oc3cc(O)ccc3c12 | 610 | 3.6% (inactive) | 11.2% (inactive) | 78.7% | -22% (inactive) | 112% | 0.528 | 1.66 | -1.32 | 25.7% (inactive) | -0.398 (inactive) | -1e-05 (inactive) | 0.00469 (inactive) | inactive | 6.48% (inactive) | 12.4% (inactive) | 41.2% (inactive)
Cc1cc(N2CCN(C3CCCC3)CC2)n2c(nc3ccccc32)c1C#N | 582 | -4.5% (inactive) | 36.4% (active) | 57.7% | 6.5% (inactive) | 110% | 1.58 | 0.862 | -0.0668 | 17.8% (inactive) | -0.33 (inactive) | -3.1e-05 (inactive) | 0.00579 (inactive) | inactive | -3.52% (inactive) | 24.6% (inactive) | 39% (inactive)
N[C@@H](Cc1ccc(O)c(I)c1)C(=O)O | 525 | 0.1% (inactive) | 1.7% (inactive) | 92.3% | -11.6% (inactive) | 110% | -0.528 | -0.732 | -0.19 | -4.44% (inactive) | -0.463 (inactive) | 3e-05 (inactive) | 0.00503 (inactive) | inactive | 0.129% (inactive) and -19.2% (inactive) | 9.28% (inactive) | 24.3% (inactive)
COc1ccc2cnn(-c3ccccc3C)c(=O)c2c1OC | 613 | -6.2% (inactive) | 1.9% (inactive) | 116% | -124% (inactive) | 157% | 0.481 | 0.125 | 1.16 | -6.48% (inactive) | -0.372 (inactive) | -3.7e-05 (inactive) | 0.00535 (inactive) | inactive | 9.21% (inactive) | 9.25% (inactive) | 5.14% (inactive)
CN(C1CCS(=O)(=O)C1)S(=O)(=O)c1cccc2nsnc12 (stereo not drawn) | 506 | -15.3% (inactive) | -7.5% (inactive) | 117% | -64.1% (inactive) | 135% | 0.217 | 0.807 | -0.289 | -16.8% (inactive) | -0.513 (inactive) | -6.5e-05 (inactive) | 0.00498 (inactive) | inactive | 19.4% (inactive) | 15.8% (inactive) | 14.5% (inactive)
C=CCn1c(SCC#N)nc2c(c1=O)C(C)(C)Cc1ccccc1-2 | 648 | -0.1% (inactive) | 11.6% (inactive) | 107% | -30.9% (inactive) | 136% | 1.4 | 0.411 | -0.925 | 34.8% (inactive) | -0.315 (inactive) | -5.8e-06 (inactive) | 0.00525 (inactive) | inactive | 104% (active) | -4.84% (inactive) | 6.72% (inactive)
NS(=O)(=O)c1cc2c(cc1C(F)(F)F)NC(Cc1ccccc1)NS2(=O)=O (stereo not drawn) | 519 | -2.8% (inactive) | 18.4% (inactive) | 75.3% | -18.5% (inactive) | 105% | -0.539 | -0.574 | 0.0203 | -0.493% (inactive) | -0.528 (inactive) | 7.9e-07 (inactive) | 0.00523 (inactive) | inactive | -16.5% (inactive) | 9.6% (inactive) | 2% (inactive)
Cn1c(-n2c(-c3ccco3)nc3ccccc3c2=O)nc2ccccc21 | 589 | -10.5% (inactive) | 32% (inactive) | 109% | -8.3% (inactive) | 126% | 0.944 | 0.431 | -0.392 | 8.31% (inactive) | -0.351 (inactive) | -6.3e-06 (inactive) | 0.00557 (inactive) | inactive | 9.97% (inactive) | 20.8% (inactive) | 6.14% (inactive)
CCN(CC)CCNC(=O)c1cc(S(C)(=O)=O)ccc1OC | 676 | -4.3% (inactive) | 0.8% (inactive) | 118% | -40% (inactive) | 137% | -1.16 | -0.48 | 0.595 | 1.48% (inactive) | -0.508 (inactive) | -3.1e-05 (inactive) | 0.00485 (inactive) | inactive | 3.78% (inactive) and -4.27% (inactive) | 21.3% (inactive) | 35.4% (inactive)
CCOC(=O)C1=C(C)N=C2SC(C)C(=O)N2C1c1cccc(F)c1 (stereo not drawn) | 400 | -2.2% (inactive) | 9.9% (inactive) | 102% | -10.3% (inactive) | 139% | -0.692 | 0.668 | 0.0738 | 5.42% (inactive) | -0.448 (inactive) | -0.000135 (inactive) | 0.00424 (inactive) | inactive | -0.443% (inactive) | 25.4% (inactive) | 20.1% (inactive)
Nc1nc(N)c2nc(-c3ccccc3)c(N)nc2n1 | 640 | -0.8% (inactive) | -9.9% (inactive) | 107% | -64.7% (inactive) | 133% | -0.982 | -0.143 | 2.15 | -11.9% (inactive) | -0.0137 (active) | -1.2e-05 (inactive) | 0.00479 (inactive) | inactive | 4.85% (inactive) and -8.55% (inactive) | 12.2% (inactive) | 34.5% (inactive)
CCN(CC)c1ncc(C)c(=O)[nH]1 | 410 | -19.3% (inactive) | -26.9% (inactive) | 121% | -44.9% (inactive) | 111% | 0.304 | -0.433 | -0.0626 | -2.69% (inactive) | -0.541 (inactive) | -8.2e-05 (inactive) | 0.00493 (inactive) | inactive | 31.2% (inactive) | 22.3% (inactive) | 22% (inactive)
Cc1cc(C)n(CC(=O)n2c3c(c4ccccc42)CCCC3)n1 | 515 | -6.5% (inactive) | 13.5% (inactive) | 99.3% | -92.5% (inactive) | 130% | -0.283 | 1.41 | 0.335 | -1.98% (inactive) | -0.53 (inactive) | -3.4e-05 (inactive) | 0.0062 (inactive) | inactive | -0.753% (inactive) | -7.05% (inactive) | 1.75% (inactive)
C=CCSc1nnc2n(-c3ccccc3OC)c(=O)c3c4c(sc3n12)CCC4 | 578 | -5.9% (inactive) | 15.1% (inactive) | 59.7% | -27% (inactive) | 126% | 0.876 | -0.888 | -0.633 | 7.73% (inactive) | -0.339 (inactive) | -1.1e-06 (inactive) | 0.00538 (inactive) | inactive | 43.3% (inactive) | 1.81% (inactive) | 0.316% (inactive)
CC(=O)O[C@]1(C(C)=O)CC[C@H]2[C@@H]3C=C(C)C4=CC(=O)CC[C@]4(C)[C@H]3CC[C@@]21C | 697 | -4.5% (inactive) | -13.2% (inactive) | 103% | -91% (inactive) | 125% | 0.989 | -0.815 | -0.896 | 7.39% (inactive) | -0.492 (inactive) | -2e-05 (inactive) | 0.00287 (inactive) | inactive | 1.32% (inactive) | 15.7% (inactive) | 41% (inactive)
Cc1cc(-c2ccc(F)cc2)nc2cc(C(N)=O)nn12 | 567 | -4% (inactive) | 8.1% (inactive) | 99.3% | 14.3% (inactive) | 117% | -0.951 | 0.396 | -0.666 | 5.57% (inactive) | -0.377 (inactive) | -0.000109 (inactive) | 0.00367 (inactive) | inactive | 13.5% (inactive) | -10.5% (inactive) | -21.7% (inactive)
O=C(O)c1cc(-c2ccccc2)nc2ccccc12 | 572 | -5.1% (inactive) | -4.1% (inactive) | 92.2% | -66.9% (inactive) | 121% | 0.461 | 0.0575 | -0.708 | -0.493% (inactive) | -0.459 (inactive) | -5.4e-05 (inactive) | 0.00561 (inactive) | inactive | -8.89% (inactive) | 5.39% (inactive) | 34.2% (inactive)
O=C(C1=C(O)C(=O)N(c2ncccn2)C1c1cccc(Cl)c1)c1ccco1 (stereo not drawn) | 454 | -2.1% (inactive) | 23.5% (inactive) | 97.7% | -61.9% (inactive) | 138% | 0.991 | -0.348 | 0.185 | -4.7% (inactive) | -0.349 (inactive) | -2.5e-05 (inactive) | 0.00586 (inactive) | inactive | 3.84% (inactive) | 11% (inactive) | 1.21% (inactive)
Cc1nc(NS(=O)(=O)c2ccccc2)sc1NC(=O)OC(C)C | 364 | -12.7% (inactive) | -9.8% (inactive) | 108% | -118% (inactive) | 138% | -0.163 | -0.612 | 0.551 | 17.5% (inactive) | -0.415 (inactive) | 1e-05 (inactive) | 0.00272 (inactive) | inactive | 16.7% (inactive) | 2.77% (inactive) | 9.41% (inactive)
